The record followed here is PubChem BioAssay (EPA / NIEHS).

Active and inactive are the calls of the source. The calls were made as follows: active = hit-call score of the fitted dose curve at least 0.9, where 1 is the maximum; inactive = score below 0.9.

Experiment [1] is described as follows: ATG_GRE_CIS: Attagene CIS-FACTORIAL HepG2 Assay for human Glucocorticoid Response Elements (GRE) (AID 2282947). Conditions: HepG2 GRE cis-reporter, Attagene multiplex mRNA; actives raise or lower the signal. The gist of the method: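 Cells (HepG2) bearing transfected cis-promoter reporter transcription units were treated with chemical for 24 hours. Reporter mRNA was measured via RT-PCR with capillary electrophoresis, and activity was fitted in both directions relative to DMSO.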

The nature of experiment [2]: ATG_ISRE_CIS: Attagene CIS-FACTORIAL HepG2 Assay for human Interferon Regulatory Factor 1 (IRF1) binding to an Interferon-Stimulated Response Element (ISRE) (AID 2282948). Conditions: HepG2 ISRE cis-reporter (Attagene), mRNA transcription readout; actives raise or lower the signal. The gist of the method:
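Endogenous transcription factor activity read as reporter transcript abundance via RT-PCR and capillary electrophoresis. HepG2 cells transiently transfected, 24 h chemical exposure. Gain or loss fitted against DMSO baseline.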

Experiment [3] in a line: ATG_M_32_CIS: Attagene CIS-FACTORIAL HepG2 Assay for M32 Transcription Factor (Internal Marker) (AID 2282949).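 Also: background control marker of the multiplexed CIS panel rather than a real target.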 The settings on record: HepG2 Attagene cis-factorial M32 reporter, mRNA; actives raise or lower the signal. In short, it runs like this: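 HepG2 transfectants (cis-regulated reporter transcription units) dosed 24 h. Reporter mRNA by RT-PCR plus CE, analysed as gain or loss relative to DMSO.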

For experiment [4], the target named is Hypoxia-inducible factor 1-alpha (Homo sapiens) (UniProt Q16665). The experiment can be described thus: ATG_HIF1a_CIS: Attagene CIS-FACTORIAL HepG2 Assay for human Hypoxia Inducible Factor 1 (HIF1A) (AID 2282951). Conditions: HepG2 Attagene cis-factorial HIF1a reporter transcription; actives raise or lower the signal. The gist of the method:
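HepG2, transient cis-reporter library, 24 h dosing. RNA → RT (oligo dT) → PCR → 6-FAM primer extension → HpaI → CE. Bidirectional curve fit vs DMSO.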

For experiment [5], the target named is Hepatocyte nuclear factor 6 (Homo sapiens) (UniProt Q9UBC0). The experiment can be described thus: ATG_HNF6_CIS: Attagene CIS-FACTORIAL HepG2 Assay for human Hepatocyte Nuclear Factor 6 (HNF6) (AID 2282952). Conditions: HepG2 Attagene cis-factorial HNF6 reporter transcription; actives raise or lower the signal. The gist of the method: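 Endogenous transcription factor activity in human HepG2 liver cells was captured through cis-regulated reporter constructs. After 24 h treatment, reporter mRNA was measured by RT-PCR with capillary electrophoresis, and activity was fitted in both directions relative to DMSO.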

The target of experiment [6] is Heat shock factor protein 1 (Homo sapiens) (UniProt Q00613). Put plainly: ATG_HSE_CIS: Attagene CIS-FACTORIAL HepG2 Assay for human Heat Shock Transcription Factor 1 (HSE) (AID 2282953). Conditions: HepG2 HSE cis-reporter, Attagene RNA transcription; actives raise or lower the signal. In short, it runs like this: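 Cells were transfected with cis-element-driven reporter constructs, dosed for 24 h, then total RNA was reverse-transcribed and reporter cDNA amplified, FAM-labelled and digested with HpaI. Fragments were resolved by capillary electrophoresis; gain or loss was fitted against DMSO.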

A short description of experiment [7]: ATG_MRE_CIS: Attagene CIS-FACTORIAL HepG2 Assay for human Metal Responsive Element (MRE) (AID 2282954). The settings on record: HepG2 MRE cis-reporter transcription, Attagene multiplex; actives raise or lower the signal. The gist of the method: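 Cells were transfected with cis-promoter reporter transcription units, then dosed for 24 h. RNA was reverse-transcribed, amplified, fluorescently labelled and resolved by capillary electrophoresis, and activity was fitted in both directions relative to DMSO.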

Experiment [8] in a line: ATG_PBREM_CIS: Attagene CIS-FACTORIAL HepG2 Assay for human Phenobarbital-responsive Enhancer Module (PBREM) (AID 2282955). Conditions: HepG2 PBREM cis-reporter, Attagene multiplexed transcription; actives raise or lower the signal. In short, it runs like this: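 HepG2, transient MRTU transfection, 24 h dosing; RNA → oligo(dT) RT → PCR → 6-FAM extension → HpaI → CE. Bidirectional fit vs DMSO.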

Experiment [9] has as its target Paired box protein Pax-6 (Homo sapiens) (UniProt P26367). The experiment can be described thus: ATG_Pax6_CIS: Attagene CIS-FACTORIAL HepG2 Assay for human Paired Box 6 (PAX6) (AID 2282956). Conditions: HepG2 CIS-FACTORIAL PAX6 reporter transcription, RNA readout; actives raise or lower the signal. The gist of the method: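 Read-out is reporter transcript level, measured by RT-PCR with fluorescent primer extension and capillary electrophoresis after 24 h dosing of transfected HepG2 cells. Activity in either direction fitted relative to DMSO control.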

A short description of experiment [10]: ATG_PXRE_CIS: Attagene CIS-FACTORIAL HepG2 Assay for human Pregnane X Receptor Element (PXRE) (AID 2282957). The settings on record: HepG2 Attagene CIS-FACTORIAL PXRE reporter, mRNA; actives raise or lower the signal. The gist of the method: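 Endogenous transcription factor activity in HepG2 was gauged through induction of reporter mRNA driven by a cis-regulating promoter element, sampled 24 h post-treatment. Activity was fitted in both directions against DMSO negative control.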

The nature of experiment [11]: ATG_PPRE_CIS: Attagene CIS-FACTORIAL HepG2 Assay for human Peroxisome Proliferator-activated Response Element (PPRE) (AID 2282958). The settings on record: HepG2 PPRE cis-element reporter, Attagene transcription factor profiling; actives raise or lower the signal. The gist of the method: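 Transcript-level reporter induction in transfected HepG2 cells after 24 h chemical exposure, quantified by fluorescence from RT-PCR products separated by capillary electrophoresis.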

A short description of experiment [12]: ATG_RORE_CIS: Attagene CIS-FACTORIAL HepG2 Assay for human RAR-related Orphan Receptor Element (RORE) (AID 2282959). The settings on record: HepG2 Attagene cis-factorial RORE reporter, mRNA; actives raise or lower the signal. In short, it runs like this: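 Multiplexed reporter assay measuring mRNA induction from a cis promoter element in transiently transfected HepG2 cells after 24 h treatment. Detection via RT-PCR and capillary electrophoresis fluorescence; DMSO serves as baseline.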

Experiment [13] in a line: ATG_Sox_CIS: Attagene CIS-FACTORIAL HepG2 Assay for human SRY-box transcription factor (SOX) (AID 2282960). Conditions: HepG2 Attagene cis-factorial SOX reporter, mRNA; actives raise or lower the signal. In short, it runs like this:
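Cells were transfected with reporter constructs under cis-regulatory promoters, then exposed to chemicals for 24 h. Reporter transcripts were quantified by fluorescence after RT-PCR and capillary electrophoresis; activity was fitted in both directions against DMSO.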

In experiment [14] the target is Transcription factor Sp1 (Homo sapiens) (UniProt P08047). The experiment can be described thus: ATG_Sp1_CIS: Attagene CIS-FACTORIAL HepG2 Assay for human Specificity Protein 1 (Sp1) (AID 2282961). The settings on record: HepG2 Sp1 cis-reporter transcription, actives raise or lower the signal. In short, it runs like this: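 Measures mRNA induction of an Sp1-linked reporter in HepG2 cells 24 h post-dosing. Multiplexed reporters read by RT-PCR and capillary electrophoresis; DMSO serves as negative control and baseline.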

Experiment [15] can be described thus: ATG_SREBP_CIS: Attagene CIS-FACTORIAL HepG2 Assay for human Sterol Regulatory Element Binding (SREBP) (AID 2282962). Conditions: HepG2 Attagene cis-factorial SREBP reporter, mRNA; actives raise or lower the signal. In short, it runs like this:
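Endogenous SREBP activity read as cis-element-driven reporter transcript in transiently transfected HepG2, 24 h post-dosing; quantified via RT-PCR plus capillary electrophoresis of fluorescent fragments. Gain or loss of signal fitted relative to DMSO baseline.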

In experiment [16] the target is Signal transducer and activator of transcription 3 (Homo sapiens) (UniProt P40763). Put plainly: ATG_STAT3_CIS: Attagene CIS-FACTORIAL HepG2 Assay for human Signal Transducer and Activator of Transcription 3 (STAT3) (AID 2282963). Conditions: HepG2, Attagene cis-factorial STAT3 reporter transcription; actives raise or lower the signal. In short, it runs like this:
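HepG2, MRTU-transfected, 24 h dosing. RNA → RT → PCR → FAM label → HpaI → CE. Bidirectional fit vs DMSO.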

Experiment [17] in a line: ATG_TA_CIS: Attagene CIS-FACTORIAL HepG2 Assay for human TA Basal Promoter (AID 2282964). Conditions: HepG2 Attagene CIS-factorial TA basal promoter reporter; actives raise or lower the signal. In short, it runs like this:
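Steps: transfect HepG2 with MRTUs; dose 24 h; isolate RNA, DNase-treat, reverse-transcribe; PCR and FAM-label reporter cDNA; digest with HpaI 2h at 37 C; run capillary electrophoresis. Activity fitted both directions against DMSO.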

Experiment [18] is described as follows: ATG_M_06_CIS: Attagene CIS-FACTORIAL HepG2 Assay for M06 Transcription Factor (Internal Marker) (AID 2282950). The settings on record: HepG2 Attagene CIS-FACTORIAL M06 internal marker reporter; actives raise or lower the signal. The gist of the method:
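Steps: transfect HepG2 with multiplexed cis-element reporter constructs; dose chemical 24 h; extract RNA with DNase treatment; reverse-transcribe, PCR-amplify, 6-FAM label, HpaI digest; separate fragments by capillary electrophoresis. Activity fitted both directions versus DMSO.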

Experiment [19] is described as follows: ATG_TCF_b_cat_CIS: Attagene CIS-FACTORIAL HepG2 Assay for human T-Cell-Factor with beta-catenin (TCF/b-cat) (AID 2282965). Conditions: HepG2 TCF/beta-catenin cis-reporter transcription, actives raise or lower the signal. The gist of the method: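 Using capillary electrophoresis as the read-out, labelled reporter cDNA fragments from transiently transfected HepG2 were sized and quantified. Exposure lasted 24 hours; activity in either direction was referenced to DMSO.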

Sequence of Transcription factor Sp1 (Homo sapiens) (P08047 whole entry, looked up): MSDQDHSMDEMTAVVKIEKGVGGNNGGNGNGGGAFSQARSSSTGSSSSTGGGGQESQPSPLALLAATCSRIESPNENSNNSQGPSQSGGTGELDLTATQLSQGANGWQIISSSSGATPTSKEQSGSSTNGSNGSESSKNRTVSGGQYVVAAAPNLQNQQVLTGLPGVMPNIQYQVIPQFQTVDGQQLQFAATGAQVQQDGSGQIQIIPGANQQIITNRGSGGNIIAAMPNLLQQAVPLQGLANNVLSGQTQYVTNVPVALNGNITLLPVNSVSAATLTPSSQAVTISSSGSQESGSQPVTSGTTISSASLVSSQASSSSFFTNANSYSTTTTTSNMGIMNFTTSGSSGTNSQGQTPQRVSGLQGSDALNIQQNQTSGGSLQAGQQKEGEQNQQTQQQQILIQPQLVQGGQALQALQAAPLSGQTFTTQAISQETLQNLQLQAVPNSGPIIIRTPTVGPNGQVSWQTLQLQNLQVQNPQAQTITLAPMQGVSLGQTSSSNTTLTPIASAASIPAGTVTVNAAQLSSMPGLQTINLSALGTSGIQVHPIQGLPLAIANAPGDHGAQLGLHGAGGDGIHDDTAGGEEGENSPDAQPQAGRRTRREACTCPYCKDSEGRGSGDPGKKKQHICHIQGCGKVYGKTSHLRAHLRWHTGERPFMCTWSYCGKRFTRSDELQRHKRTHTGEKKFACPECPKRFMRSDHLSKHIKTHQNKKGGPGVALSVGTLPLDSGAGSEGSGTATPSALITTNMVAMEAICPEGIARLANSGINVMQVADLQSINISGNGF
Sequence of Heat shock factor protein 1 (Homo sapiens) (Q00613 whole entry, looked up, the tested form may be a part): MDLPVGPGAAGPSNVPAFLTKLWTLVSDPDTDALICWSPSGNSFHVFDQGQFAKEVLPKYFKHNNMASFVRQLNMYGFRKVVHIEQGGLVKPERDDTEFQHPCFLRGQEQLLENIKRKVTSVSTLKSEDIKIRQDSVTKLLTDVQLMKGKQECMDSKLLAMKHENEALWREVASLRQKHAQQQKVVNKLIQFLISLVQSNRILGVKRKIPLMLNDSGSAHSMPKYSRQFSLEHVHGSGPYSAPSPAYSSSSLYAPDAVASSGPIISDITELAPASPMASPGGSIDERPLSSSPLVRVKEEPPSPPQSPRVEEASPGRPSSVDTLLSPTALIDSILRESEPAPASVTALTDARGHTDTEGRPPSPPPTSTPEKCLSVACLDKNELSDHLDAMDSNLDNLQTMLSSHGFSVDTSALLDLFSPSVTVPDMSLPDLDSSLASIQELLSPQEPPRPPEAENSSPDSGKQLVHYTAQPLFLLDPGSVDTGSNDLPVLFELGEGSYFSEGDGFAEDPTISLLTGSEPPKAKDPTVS
Sequence of Hypoxia-inducible factor 1-alpha (Homo sapiens) (Q16665 whole entry, looked up): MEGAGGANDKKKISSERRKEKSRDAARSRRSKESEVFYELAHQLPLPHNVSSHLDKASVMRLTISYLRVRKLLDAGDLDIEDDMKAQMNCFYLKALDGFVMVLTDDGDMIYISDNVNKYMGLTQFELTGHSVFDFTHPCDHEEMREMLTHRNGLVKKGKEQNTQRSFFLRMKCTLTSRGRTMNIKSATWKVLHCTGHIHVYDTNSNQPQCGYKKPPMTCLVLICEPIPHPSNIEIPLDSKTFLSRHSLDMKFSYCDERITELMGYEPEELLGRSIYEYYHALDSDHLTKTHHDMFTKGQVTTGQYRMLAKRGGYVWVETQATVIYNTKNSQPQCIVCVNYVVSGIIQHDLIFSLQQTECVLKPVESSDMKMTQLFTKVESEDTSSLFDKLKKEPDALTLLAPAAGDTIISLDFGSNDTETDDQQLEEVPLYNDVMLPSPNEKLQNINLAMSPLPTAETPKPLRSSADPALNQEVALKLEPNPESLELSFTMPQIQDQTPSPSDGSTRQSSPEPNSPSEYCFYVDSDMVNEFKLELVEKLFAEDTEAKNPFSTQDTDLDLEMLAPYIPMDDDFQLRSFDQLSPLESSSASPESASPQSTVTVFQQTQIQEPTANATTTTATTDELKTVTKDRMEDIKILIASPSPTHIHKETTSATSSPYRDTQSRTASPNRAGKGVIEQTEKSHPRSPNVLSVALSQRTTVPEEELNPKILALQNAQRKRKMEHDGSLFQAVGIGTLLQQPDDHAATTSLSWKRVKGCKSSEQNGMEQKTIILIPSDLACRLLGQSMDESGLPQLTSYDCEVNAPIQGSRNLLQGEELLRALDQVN
Sequence of Hepatocyte nuclear factor 6 (Homo sapiens) (Q9UBC0 whole entry, looked up): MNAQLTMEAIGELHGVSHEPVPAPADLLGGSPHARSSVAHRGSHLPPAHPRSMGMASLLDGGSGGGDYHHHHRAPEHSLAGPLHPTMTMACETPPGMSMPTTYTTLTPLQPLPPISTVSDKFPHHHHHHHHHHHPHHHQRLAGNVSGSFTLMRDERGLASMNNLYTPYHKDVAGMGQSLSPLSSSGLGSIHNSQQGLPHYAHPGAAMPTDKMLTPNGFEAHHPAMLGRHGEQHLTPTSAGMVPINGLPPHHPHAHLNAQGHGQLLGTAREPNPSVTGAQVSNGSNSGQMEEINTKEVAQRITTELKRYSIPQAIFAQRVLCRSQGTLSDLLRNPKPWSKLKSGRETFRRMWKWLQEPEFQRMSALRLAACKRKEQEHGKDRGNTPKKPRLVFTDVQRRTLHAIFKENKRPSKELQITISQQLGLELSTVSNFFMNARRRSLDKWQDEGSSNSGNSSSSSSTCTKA
Sequence of Signal transducer and activator of transcription 3 (Homo sapiens) (P40763 whole entry, looked up): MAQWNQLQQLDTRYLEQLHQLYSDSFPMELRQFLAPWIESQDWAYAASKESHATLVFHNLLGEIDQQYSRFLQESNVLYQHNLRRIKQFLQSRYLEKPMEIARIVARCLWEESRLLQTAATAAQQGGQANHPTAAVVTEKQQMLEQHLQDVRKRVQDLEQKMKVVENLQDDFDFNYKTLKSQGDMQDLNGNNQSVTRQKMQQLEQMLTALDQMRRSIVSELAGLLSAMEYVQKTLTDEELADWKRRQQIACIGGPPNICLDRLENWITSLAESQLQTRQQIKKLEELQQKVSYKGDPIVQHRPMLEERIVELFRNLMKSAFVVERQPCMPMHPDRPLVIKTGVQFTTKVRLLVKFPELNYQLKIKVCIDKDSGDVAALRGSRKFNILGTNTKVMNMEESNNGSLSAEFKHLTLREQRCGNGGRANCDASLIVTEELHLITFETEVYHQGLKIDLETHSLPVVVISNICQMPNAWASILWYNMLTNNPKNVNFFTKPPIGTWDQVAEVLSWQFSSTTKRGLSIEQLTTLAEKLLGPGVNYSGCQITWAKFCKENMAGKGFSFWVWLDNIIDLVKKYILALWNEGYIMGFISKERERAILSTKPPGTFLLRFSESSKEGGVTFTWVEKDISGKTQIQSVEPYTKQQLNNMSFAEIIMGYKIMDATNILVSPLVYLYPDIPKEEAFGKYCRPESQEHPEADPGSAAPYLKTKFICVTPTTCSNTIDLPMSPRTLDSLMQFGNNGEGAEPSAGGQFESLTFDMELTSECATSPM
Sequence of Paired box protein Pax-6 (Homo sapiens) (P26367 whole entry, looked up): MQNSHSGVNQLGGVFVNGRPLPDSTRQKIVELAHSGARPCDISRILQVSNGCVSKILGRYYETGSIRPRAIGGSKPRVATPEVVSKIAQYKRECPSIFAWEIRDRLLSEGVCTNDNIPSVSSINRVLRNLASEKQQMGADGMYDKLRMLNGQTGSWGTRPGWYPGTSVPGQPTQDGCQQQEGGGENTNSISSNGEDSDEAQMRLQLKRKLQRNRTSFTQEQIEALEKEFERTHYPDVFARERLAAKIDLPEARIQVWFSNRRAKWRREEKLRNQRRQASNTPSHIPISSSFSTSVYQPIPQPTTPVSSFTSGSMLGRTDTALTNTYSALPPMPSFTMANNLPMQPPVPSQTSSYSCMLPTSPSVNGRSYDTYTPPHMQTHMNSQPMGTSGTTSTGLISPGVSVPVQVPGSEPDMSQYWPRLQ

In general, AC50 refers to the concentration giving half of the maximal activity seen. `C=Cc1ccc(C)cc1`: the call in [1], in experiment [2], in [3], in experiment [4], in experiment [5] and in [6] was inactive. Further, the call in experiment [7], in experiment [8], in experiment [9], in experiment [11], in experiment [12] and in experiment [13] was inactive. Moreover, the outcome in experiment [14], in experiment [15], in [16] and in [17] was inactive. For the same compound, in [10], the AC50 is 36.9 µM (active).

`CC(C)(N=C=O)c1cccc(C(C)(C)N=C=O)c1`: the compound was called inactive in [1], in [2], in [18], in [4], in experiment [7] and in experiment [8]. Besides, the result in experiment [9], in experiment [11], in [12], in [13], in experiment [14] and in experiment [15] was inactive. Also, in experiment [17], the outcome was inactive. Moreover, the AC50 in experiment [10] was 13.1 µM (active).

On to `CC1(C)COCN1`, for which the compound was classed as inactive in experiment [1], in [2], in [3], in experiment [18], in experiment [5] and in experiment [6]. In addition, the outcome in experiment [7], in [8], in [9], in experiment [10], in experiment [12] and in experiment [13] was inactive. The outcome in experiment [14], in experiment [15], in experiment [16], in experiment [17] and in experiment [19] was inactive.

As for `C=C(CC(=O)O)C(=O)O`, the result in experiment [1], in experiment [2], in experiment [3], in experiment [5], in experiment [6] and in [7] was inactive. The outcome in experiment [9], in experiment [10], in experiment [11], in experiment [12], in [14] and in experiment [15] was inactive. Moreover, the result in experiment [16], in experiment [17] and in experiment [19] was inactive.

For `CCCCCCCC/C=C\CCCCCCCC(=O)OCC`, the outcome in experiment [1], in experiment [2], in [3], in experiment [4], in experiment [5] and in experiment [6] was inactive. The call in experiment [7], in experiment [8], in experiment [9], in experiment [10], in experiment [11] and in experiment [13] was inactive. In addition, the compound was classed as inactive in [14], in experiment [15], in [17] and in [19].

Take `CCC(Cl)C(Cl)C(Cl)CC(Cl)C(Cl)C(C)Cl` (configuration not stated): the result in experiment [1], in experiment [2], in experiment [3], in experiment [18], in experiment [4] and in [5] was inactive. Moreover, the outcome in experiment [6], in [9], in experiment [11], in experiment [12], in [13] and in [14] was inactive. Also, the call in experiment [15], in experiment [16], in [17] and in experiment [19] was inactive. Besides, the figures for the AC50 in [7] and in experiment [10] were 74 µM (active) and 0.885 µM (active), respectively.

Take `CC(C)Nc1nc(N)nc(Cl)n1`: the compound was called inactive in experiment [1], in experiment [2], in experiment [3], in experiment [18], in experiment [4] and in experiment [5]. Also, the result in experiment [6], in experiment [7], in [9], in experiment [10], in experiment [11] and in experiment [13] was inactive. Besides, the result in [14], in experiment [15] and in [16] was inactive.
